# Assay results published in PubChem BioAssay (EPA / NIEHS).
# Active and inactive are the calls of the source. Rule for the calls: active = hit-call score of the fitted dose curve at least 0.9, where 1 is the maximum; inactive = score below 0.9.
# Key:
# [1] = ATG_GLI_CIS: Attagene CIS-FACTORIAL HepG2 Assay for human Zinc Finger Protein GLI1 (AID 2282945); details: HepG2, Attagene cis-factorial reporter mRNA, GLI element; actives raise or lower the signal
# In short: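 Bidirectional curve fits relative to DMSO, using reporter mRNA levels from RT-PCR plus capillary electrophoresis. Cells were HepG2 transiently carrying cis-regulated reporter constructs, harvested 24 h after dosing.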
# [2] = ATG_GRE_CIS: Attagene CIS-FACTORIAL HepG2 Assay for human Glucocorticoid Response Elements (GRE) (AID 2282947); details: HepG2 GRE cis-reporter, Attagene multiplex mRNA; actives raise or lower the signal
# In short: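 Reporter transcripts read by RT-PCR with capillary electrophoresis fluorescence after a 24 h chemical exposure of HepG2 cells transiently transfected with multiple cis-element reporter units. Gain or loss fitted against DMSO.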
# [3] = ATG_ISRE_CIS: Attagene CIS-FACTORIAL HepG2 Assay for human Interferon Regulatory Factor 1 (IRF1) binding to an Interferon-Stimulated Response Element (ISRE) (AID 2282948); details: HepG2 ISRE cis-reporter (Attagene), mRNA transcription readout; actives raise or lower the signal
# In short: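 Signal reflects induction or loss of ISRE-linked reporter mRNA in transiently transfected HepG2 cells after a 24 h treatment, detected by fluorescent RT-PCR fragments on capillary electrophoresis and normalised to DMSO.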
# [4] = ATG_M_32_CIS: Attagene CIS-FACTORIAL HepG2 Assay for M32 Transcription Factor (Internal Marker) (AID 2282949); details: HepG2 Attagene cis-factorial M32 reporter, mRNA; actives raise or lower the signal;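 note: background control marker of the multiplexed CIS panel rather than a real target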
# In short: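 HepG2 human liver cells transiently transfected with cis-promoter-driven multiple reporter transcription units, dosed 24 h. Reporter mRNA quantified by RT-PCR, FAM-labelled primer extension, HpaI digest and capillary electrophoresis; bidirectional fit versus DMSO baseline.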
# [5] = ATG_M_06_CIS: Attagene CIS-FACTORIAL HepG2 Assay for M06 Transcription Factor (Internal Marker) (AID 2282950); details: HepG2 Attagene CIS-FACTORIAL M06 internal marker reporter; actives raise or lower the signal
# In short: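 Internal background marker within multiplexed cis-reporter HepG2 system. Cells transiently transfected, dosed 24 h; reporter mRNA measured by RT-PCR, HpaI digestion and capillary electrophoresis. Bidirectional fit relative to DMSO.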
# [6] = target: Hypoxia-inducible factor 1-alpha (Homo sapiens) (UniProt Q16665); assay: ATG_HIF1a_CIS: Attagene CIS-FACTORIAL HepG2 Assay for human Hypoxia Inducible Factor 1 (HIF1A) (AID 2282951); details: HepG2 Attagene cis-factorial HIF1a reporter transcription; actives raise or lower the signal
# In short: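 After 24 h chemical exposure of reporter-transfected HepG2 cells, reporter cDNA was PCR-amplified, labelled by 6-FAM primer extension (2 min 95 C, 20 s 68 C, 10 min 72 C), HpaI-cut (2 h, 37 C) and analysed by CE.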
# [7] = target: Hepatocyte nuclear factor 6 (Homo sapiens) (UniProt Q9UBC0); assay: ATG_HNF6_CIS: Attagene CIS-FACTORIAL HepG2 Assay for human Hepatocyte Nuclear Factor 6 (HNF6) (AID 2282952); details: HepG2 Attagene cis-factorial HNF6 reporter transcription; actives raise or lower the signal
# In short: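 Activity values derive from bidirectional fitting against DMSO of reporter mRNA levels, measured by capillary electrophoresis of labelled RT-PCR products from HepG2 cells exposed 24 h.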
# [8] = target: Heat shock factor protein 1 (Homo sapiens) (UniProt Q00613); assay: ATG_HSE_CIS: Attagene CIS-FACTORIAL HepG2 Assay for human Heat Shock Transcription Factor 1 (HSE) (AID 2282953); details: HepG2 HSE cis-reporter, Attagene RNA transcription; actives raise or lower the signal
# In short: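 HepG2 cells transfected with cis-promoter reporter units sensing endogenous transcription factor activity; reporter mRNA quantified 24 h post-dose by RT-PCR and capillary electrophoresis of 6-FAM-labelled products. Bidirectional fitting against DMSO.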
# [9] = ATG_MRE_CIS: Attagene CIS-FACTORIAL HepG2 Assay for human Metal Responsive Element (MRE) (AID 2282954); details: HepG2 MRE cis-reporter transcription, Attagene multiplex; actives raise or lower the signal
# In short: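 Endogenous MRE-dependent transcription read as reporter mRNA in transiently transfected human HepG2 cells at 24 h. RNA reverse-transcribed, PCR-amplified, labelled and resolved by capillary electrophoresis; gain or loss relative to DMSO.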
# [10] = ATG_PBREM_CIS: Attagene CIS-FACTORIAL HepG2 Assay for human Phenobarbital-responsive Enhancer Module (PBREM) (AID 2282955); details: HepG2 PBREM cis-reporter, Attagene multiplexed transcription; actives raise or lower the signal
# In short: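 Measures endogenous factor action on a phenobarbital-responsive enhancer module. HepG2 transiently carrying cis reporters, 24 h treatment, mRNA read-out by RT-PCR plus capillary electrophoresis.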
# [11] = target: Paired box protein Pax-6 (Homo sapiens) (UniProt P26367); assay: ATG_Pax6_CIS: Attagene CIS-FACTORIAL HepG2 Assay for human Paired Box 6 (PAX6) (AID 2282956); details: HepG2 CIS-FACTORIAL PAX6 reporter transcription, RNA readout; actives raise or lower the signal
# In short: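 Values derive from bidirectional curve fitting of reporter mRNA signal relative to DMSO. HepG2 cells bearing transfected cis-regulated MRTUs were exposed for 24 h; transcripts were read by RT-PCR and capillary electrophoresis.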
# [12] = ATG_PXRE_CIS: Attagene CIS-FACTORIAL HepG2 Assay for human Pregnane X Receptor Element (PXRE) (AID 2282957); details: HepG2 Attagene CIS-FACTORIAL PXRE reporter, mRNA; actives raise or lower the signal
# In short: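 Fluorescent capillary electrophoresis of amplified reporter cDNA gave the signal, collected 24 h after dosing HepG2 cells that held transfected cis-element reporter constructs.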
# [13] = ATG_PPRE_CIS: Attagene CIS-FACTORIAL HepG2 Assay for human Peroxisome Proliferator-activated Response Element (PPRE) (AID 2282958); details: HepG2 PPRE cis-element reporter, Attagene transcription factor profiling; actives raise or lower the signal
# In short: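 PPRE activity in HepG2: transient cis-reporter transfection, 24 h compound incubation, reporter mRNA by RT-PCR and CE fluorescence; gain/loss fitted against DMSO.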
# [14] = ATG_Sox_CIS: Attagene CIS-FACTORIAL HepG2 Assay for human SRY-box transcription factor (SOX) (AID 2282960); details: HepG2 Attagene cis-factorial SOX reporter, mRNA; actives raise or lower the signal
# In short: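 HepG2, cis reporter units, 24 h exposure. Reporter mRNA: RT-PCR → FAM labelling → HpaI → CE fluorescence. Bidirectional fit vs DMSO.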
# [15] = target: Transcription factor Sp1 (Homo sapiens) (UniProt P08047); assay: ATG_Sp1_CIS: Attagene CIS-FACTORIAL HepG2 Assay for human Specificity Protein 1 (Sp1) (AID 2282961); details: HepG2 Sp1 cis-reporter transcription, actives raise or lower the signal
# In short: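 Liver-derived HepG2 cells, cis-element reporter library, 24 h treatment; RNA isolated, cDNA amplified with reporter-specific primers, FAM-labeled fragments sized on capillary analyzer. DMSO baseline, bidirectional curve fit.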
# [16] = ATG_SREBP_CIS: Attagene CIS-FACTORIAL HepG2 Assay for human Sterol Regulatory Element Binding (SREBP) (AID 2282962); details: HepG2 Attagene cis-factorial SREBP reporter, mRNA; actives raise or lower the signal
# In short: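 Values derive from bidirectional curve fitting with DMSO as baseline. The underlying measurement is reporter mRNA from cis-element-regulated units in transiently transfected HepG2, quantified by RT-PCR and capillary electrophoresis after 24 h exposure.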
# [17] = target: Signal transducer and activator of transcription 3 (Homo sapiens) (UniProt P40763); assay: ATG_STAT3_CIS: Attagene CIS-FACTORIAL HepG2 Assay for human Signal Transducer and Activator of Transcription 3 (STAT3) (AID 2282963); details: HepG2, Attagene cis-factorial STAT3 reporter transcription; actives raise or lower the signal
# In short: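 Readout is reporter transcript quantified by RT-PCR and capillary electrophoresis, with 6-FAM primer extension and HpaI digestion. Total RNA is taken 24 h after dosing transiently transfected HepG2 carrying cis-regulated reporter units. Bidirectional fit against DMSO.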
# [18] = ATG_TA_CIS: Attagene CIS-FACTORIAL HepG2 Assay for human TA Basal Promoter (AID 2282964); details: HepG2 Attagene CIS-factorial TA basal promoter reporter; actives raise or lower the signal
# In short: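 HepG2 cells transiently transfected with multiple reporter units under cis promoter elements, reporting endogenous transcription factor activity; this endpoint tracks the TA basal promoter as background control. Reporter mRNA after 24 h dosing measured by RT-PCR/capillary electrophoresis; bidirectional fits versus DMSO.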
# [19] = ATG_RORE_CIS: Attagene CIS-FACTORIAL HepG2 Assay for human RAR-related Orphan Receptor Element (RORE) (AID 2282959); details: HepG2 Attagene cis-factorial RORE reporter, mRNA; actives raise or lower the signal
# In short: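 A 24-hour exposure of transfected HepG2 hepatoma cells precedes RNA isolation and reporter RT-PCR. Labeled products are digested with HpaI and resolved by capillary electrophoresis, with gain or loss of signal scored relative to DMSO.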
# Chain of Paired box protein Pax-6 (Homo sapiens) (P26367 whole entry, looked up): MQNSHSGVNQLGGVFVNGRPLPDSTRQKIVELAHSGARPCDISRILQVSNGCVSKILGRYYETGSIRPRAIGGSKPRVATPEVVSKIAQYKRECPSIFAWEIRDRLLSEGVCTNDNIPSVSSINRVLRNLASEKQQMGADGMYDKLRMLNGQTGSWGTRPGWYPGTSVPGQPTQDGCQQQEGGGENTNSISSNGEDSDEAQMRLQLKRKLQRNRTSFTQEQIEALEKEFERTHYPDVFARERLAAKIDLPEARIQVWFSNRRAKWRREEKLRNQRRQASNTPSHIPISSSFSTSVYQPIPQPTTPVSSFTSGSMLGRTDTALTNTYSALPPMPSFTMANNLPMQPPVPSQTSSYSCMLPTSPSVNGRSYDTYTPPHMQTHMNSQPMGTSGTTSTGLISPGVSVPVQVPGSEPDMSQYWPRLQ
# Chain of Hypoxia-inducible factor 1-alpha (Homo sapiens) (Q16665 whole entry, looked up): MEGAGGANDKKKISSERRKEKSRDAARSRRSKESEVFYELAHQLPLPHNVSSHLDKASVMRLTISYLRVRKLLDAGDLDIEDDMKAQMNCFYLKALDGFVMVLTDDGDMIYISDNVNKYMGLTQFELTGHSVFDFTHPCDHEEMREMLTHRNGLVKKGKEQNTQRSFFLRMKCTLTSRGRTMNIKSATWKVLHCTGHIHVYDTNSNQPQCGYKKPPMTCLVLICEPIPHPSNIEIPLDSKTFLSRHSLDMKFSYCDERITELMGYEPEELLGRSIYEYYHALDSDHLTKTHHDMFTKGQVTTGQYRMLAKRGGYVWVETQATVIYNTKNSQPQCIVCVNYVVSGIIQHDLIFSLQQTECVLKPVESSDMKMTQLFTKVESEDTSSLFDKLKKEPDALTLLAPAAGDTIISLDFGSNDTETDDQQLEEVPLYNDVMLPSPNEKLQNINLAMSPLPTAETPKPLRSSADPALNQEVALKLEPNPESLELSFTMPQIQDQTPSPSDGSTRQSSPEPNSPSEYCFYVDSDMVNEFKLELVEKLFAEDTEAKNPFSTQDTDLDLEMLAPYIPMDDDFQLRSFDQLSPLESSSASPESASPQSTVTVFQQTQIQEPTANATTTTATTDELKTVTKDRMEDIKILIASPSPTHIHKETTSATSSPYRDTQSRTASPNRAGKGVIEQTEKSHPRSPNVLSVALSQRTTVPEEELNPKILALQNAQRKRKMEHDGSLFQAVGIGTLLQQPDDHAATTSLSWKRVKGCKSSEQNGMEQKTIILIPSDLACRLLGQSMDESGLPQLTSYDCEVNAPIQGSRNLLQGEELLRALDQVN
# Chain of Heat shock factor protein 1 (Homo sapiens) (Q00613 whole entry, looked up): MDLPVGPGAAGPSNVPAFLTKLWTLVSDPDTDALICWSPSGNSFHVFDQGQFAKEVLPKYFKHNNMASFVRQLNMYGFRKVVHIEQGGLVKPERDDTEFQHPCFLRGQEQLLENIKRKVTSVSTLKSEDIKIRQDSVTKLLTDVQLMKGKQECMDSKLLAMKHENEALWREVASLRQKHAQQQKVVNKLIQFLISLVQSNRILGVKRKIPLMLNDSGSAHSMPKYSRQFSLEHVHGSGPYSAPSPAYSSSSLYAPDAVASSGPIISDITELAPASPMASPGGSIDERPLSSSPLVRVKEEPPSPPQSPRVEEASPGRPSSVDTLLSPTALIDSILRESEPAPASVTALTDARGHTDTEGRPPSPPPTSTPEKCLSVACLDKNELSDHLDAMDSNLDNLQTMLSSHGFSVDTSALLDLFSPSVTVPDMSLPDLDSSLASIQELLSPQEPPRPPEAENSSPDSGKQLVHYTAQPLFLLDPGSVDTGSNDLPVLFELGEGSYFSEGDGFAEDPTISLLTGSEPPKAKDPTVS
# Chain of Signal transducer and activator of transcription 3 (Homo sapiens) (P40763 whole entry, looked up): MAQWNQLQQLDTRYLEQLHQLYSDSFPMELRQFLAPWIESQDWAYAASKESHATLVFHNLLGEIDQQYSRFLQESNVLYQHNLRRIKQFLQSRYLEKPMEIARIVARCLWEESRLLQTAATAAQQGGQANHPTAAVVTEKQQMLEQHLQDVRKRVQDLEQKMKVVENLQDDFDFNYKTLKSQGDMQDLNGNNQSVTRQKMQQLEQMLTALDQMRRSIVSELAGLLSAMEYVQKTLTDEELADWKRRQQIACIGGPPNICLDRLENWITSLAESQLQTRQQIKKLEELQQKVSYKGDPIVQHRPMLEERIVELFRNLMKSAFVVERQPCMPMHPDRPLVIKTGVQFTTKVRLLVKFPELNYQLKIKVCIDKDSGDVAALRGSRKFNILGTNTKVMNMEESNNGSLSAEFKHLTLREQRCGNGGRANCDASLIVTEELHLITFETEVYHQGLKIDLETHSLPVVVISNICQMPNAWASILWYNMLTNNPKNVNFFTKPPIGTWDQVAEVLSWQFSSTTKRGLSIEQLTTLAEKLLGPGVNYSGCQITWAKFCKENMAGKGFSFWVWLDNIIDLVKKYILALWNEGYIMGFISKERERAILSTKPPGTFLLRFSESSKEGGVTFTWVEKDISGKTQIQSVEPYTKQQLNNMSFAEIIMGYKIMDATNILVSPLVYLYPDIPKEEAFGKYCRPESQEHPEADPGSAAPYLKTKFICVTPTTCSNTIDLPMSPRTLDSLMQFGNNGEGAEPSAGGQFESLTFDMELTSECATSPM
# Chain of Transcription factor Sp1 (Homo sapiens) (P08047 whole entry, looked up, the tested form may be a part): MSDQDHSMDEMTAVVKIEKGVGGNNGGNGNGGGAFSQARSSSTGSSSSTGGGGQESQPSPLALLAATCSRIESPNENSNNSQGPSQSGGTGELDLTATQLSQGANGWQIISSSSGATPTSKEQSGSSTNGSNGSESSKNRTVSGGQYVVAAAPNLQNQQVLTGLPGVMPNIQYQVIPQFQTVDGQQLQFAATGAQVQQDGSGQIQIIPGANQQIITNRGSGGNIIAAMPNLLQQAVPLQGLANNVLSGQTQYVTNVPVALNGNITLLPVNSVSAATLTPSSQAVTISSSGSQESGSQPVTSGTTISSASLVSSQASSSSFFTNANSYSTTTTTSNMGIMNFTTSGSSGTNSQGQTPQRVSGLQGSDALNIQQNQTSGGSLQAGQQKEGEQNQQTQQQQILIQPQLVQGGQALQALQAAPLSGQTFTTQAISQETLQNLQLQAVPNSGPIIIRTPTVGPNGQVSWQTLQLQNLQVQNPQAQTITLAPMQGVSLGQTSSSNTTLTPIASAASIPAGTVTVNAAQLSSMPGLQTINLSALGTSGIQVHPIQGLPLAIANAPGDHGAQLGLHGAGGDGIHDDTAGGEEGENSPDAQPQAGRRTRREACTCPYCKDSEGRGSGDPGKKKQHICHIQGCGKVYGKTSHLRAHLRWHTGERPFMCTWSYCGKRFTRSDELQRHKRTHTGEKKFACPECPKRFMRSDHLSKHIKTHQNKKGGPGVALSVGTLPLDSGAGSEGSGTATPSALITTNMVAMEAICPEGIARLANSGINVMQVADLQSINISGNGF
# Chain of Hepatocyte nuclear factor 6 (Homo sapiens) (Q9UBC0 whole entry, looked up): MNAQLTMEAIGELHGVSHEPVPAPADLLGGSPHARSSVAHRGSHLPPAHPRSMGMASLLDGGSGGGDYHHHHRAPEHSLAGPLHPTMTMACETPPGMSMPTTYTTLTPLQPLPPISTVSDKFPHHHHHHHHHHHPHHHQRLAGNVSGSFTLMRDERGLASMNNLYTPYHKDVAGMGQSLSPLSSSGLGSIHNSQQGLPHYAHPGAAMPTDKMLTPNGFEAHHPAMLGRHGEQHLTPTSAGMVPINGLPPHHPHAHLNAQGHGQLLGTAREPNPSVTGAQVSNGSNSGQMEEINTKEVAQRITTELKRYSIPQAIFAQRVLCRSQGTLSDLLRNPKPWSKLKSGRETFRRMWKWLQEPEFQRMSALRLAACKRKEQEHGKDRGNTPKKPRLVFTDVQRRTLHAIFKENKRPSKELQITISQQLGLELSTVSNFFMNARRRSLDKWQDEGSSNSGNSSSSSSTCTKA
compound,measurement,setting,value
CCCCCCOCCO,outcome,[1],inactive
same,outcome,[2],inactive
same,outcome,[3],inactive
same,outcome,[4],inactive
same,outcome,[5],inactive
same,outcome,[6],inactive
same,outcome,[7],inactive
same,outcome,[8],inactive
same,outcome,[9],inactive
same,outcome,[10],inactive
same,outcome,[11],inactive
same,outcome,[12],inactive
same,outcome,[13],inactive
same,outcome,[14],inactive
same,outcome,[15],inactive
same,outcome,[16],inactive
same,outcome,[17],inactive
same,outcome,[18],inactive
Oc1ccc2c(c1)OC[C@@H](N1CCC(O)(c3ccc(F)cc3)CC1)[C@H]2O,outcome,[1],inactive
same,outcome,[2],inactive
same,outcome,[3],inactive
same,outcome,[4],inactive
same,outcome,[5],inactive
same,outcome,[6],inactive
same,outcome,[7],inactive
same,outcome,[8],inactive
same,AC50,[9],57.2 µM (active)
same,AC50,[10],43.2 µM (active)
same,AC50,[11],63.7 µM (active)
same,AC50,[12],13.7 µM (active)
same,outcome,[13],inactive
same,AC50,[19],50 µM (active)
same,outcome,[15],inactive
same,outcome,[16],inactive
same,outcome,[17],inactive
same,outcome,[18],inactive
CCCCC(CC)COC(=O)CC(C(=O)OCC(CC)CCCC)S(=O)(=O)O (stereo not drawn),outcome,[1],inactive
same,outcome,[2],inactive
same,outcome,[3],inactive
same,outcome,[4],inactive
same,outcome,[5],inactive
same,AC50,[6],0.743 nM (active)
same,outcome,[7],inactive
same,outcome,[8],inactive
same,outcome,[9],inactive
same,outcome,[10],inactive
same,outcome,[11],inactive
same,AC50,[12],1.1 µM (active)
same,outcome,[13],inactive
same,outcome,[19],inactive
same,outcome,[15],inactive
same,AC50,[16],14.2 µM (active)
same,outcome,[17],inactive
same,outcome,[18],inactive
Cc1ccc(C)c(C)c1,outcome,[1],inactive
same,outcome,[2],inactive
same,outcome,[3],inactive
same,outcome,[4],inactive
same,outcome,[5],inactive
same,outcome,[6],inactive
same,outcome,[7],inactive
same,outcome,[8],inactive
same,outcome,[9],inactive
same,outcome,[10],inactive
same,outcome,[11],inactive
same,AC50,[12],27.5 µM (active)
same,outcome,[13],inactive
same,outcome,[19],inactive
same,outcome,[14],inactive
same,outcome,[15],inactive
same,outcome,[16],inactive
same,outcome,[17],inactive
same,outcome,[18],inactive
